Assay results published in PubChem BioAssay (Tox21).
Unmarked numbers belong to inactive results. Records with an inconclusive call do not appear. A call without a number means that no potency is given here. Activity calls are given as the source filed them. Unless noted, calls come from the whole dose curve.

Columns and labels:
[1] = Nuclear factor erythroid 2-related factor 2/antioxidant responsive element (Nrf2/ARE) small molecule agonists: qHTS cell viability counter screen in human keratinocytes (AID 1919968; active = well fitted curve in the direction sought with a large enough effect in the repeat runs; an effect the other way counts as inactive or inconclusive; note: nearly all actives have a fitted effect of over 55% in size)
Summary of the method: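 KeratinoSens cells (HaCaT keratinocytes stably carrying an ARE-luciferase reporter) were seeded at 1,500 cells/well and rested 5 h at 37 C/5% CO2. They were then exposed to compounds in DMSO for 23 h. Viability was read by CellTiter-Fluor fluorescence after 1 h.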

[2] = target: Gonadotropin-releasing hormone receptor (Homo sapiens) (UniProt P30968); test: Human gonadotropin-releasing hormone receptor (GnRHR) small molecule agonists, calcium flux assay in GnRHR-HEK293 cells (AID 1920063); note: nearly all actives have a fitted effect of over 35% in size
Summary of the method: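 HEK293 cells stably expressing human GnRHR were plated 18 h at 37 °C, loaded with calcium dye 1 h at 37 °C, then given compound in agonist mode; fluorescence (Ex/Em 480/540) read kinetically for 3 min at 1 s intervals.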

[3] = target: KiSS-1 receptor (Homo sapiens) (UniProt Q969F8); test: Human kisspeptin (KISS1R) small molecule agonists, calcium flux assay in KISS1R-HEK293 cells (AID 1920064; active = well fitted curve in the direction sought with a large enough effect in the repeat runs; an effect the other way counts as inactive or inconclusive)
Summary of the method: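 HEK293 cells stably expressing human KISS1R were plated 18 h at 37 °C, loaded with calcium dye for 1 h at 37 °C, then given compound by pin tool. Fluorescence (Ex/Em 480/540) was read kinetically for 3 min.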

[4] = G protein-coupled receptor (GPCR) small molecule agonists, calcium flux assay: HEK293 wild type cell line counter screen (AID 1920065)
Summary of the method: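 Cells were plated and cultured 18 h at 37 C/5% CO2, then loaded with calcium dye for 1 h at 37 C. Compounds in DMSO were pin-transferred in agonist mode, and fluorescence (Ex/Em 480/540) was read kinetically for 3 min at 1 s intervals.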

[5] = p53 small molecule agonists, cell-based qHTS assay with human liver microsomes (AID 1963577)
Summary of the method: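 Compounds act here after metabolic activation: human liver microsomes and NADPH, both at 0.5 mg/mL final, were co-added to p53RE-bla cells. Incubation ran 16 h at 37 C, followed by LiveBLAzer detection.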

[6] = p53 small molecule agonists, cell-based qHTS assay with rat liver microsomes (AID 1963578)
Summary of the method: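 Read-out is beta-lactamase reporter fluorescence (LiveBLAzer, 2 h, room temperature, dark) in p53RE-bla cells treated 16 h at 37 C with compound, rat liver microsomes and NADPH, both 0.5 mg/mL final.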

[7] = p53 small molecule agonists, cell-based qHTS assay with human liver microsomes: qHTS cell viability counter screen (AID 1963579); note: nearly all actives have a fitted effect of over 45% in size
Summary of the method: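 Cells carrying the p53 response-element beta-lactamase reporter are treated for 16 h at 37 C with test compounds in the presence of human liver microsomes and NADPH (both 0.5 mg/mL final); ATP-based CellTiter-Glo luminescence then reports viability.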

[8] = p53 small molecule agonists, cell-based qHTS assay with rat liver microsomes: qHTS cell viability counter screen (AID 1963580); note: nearly all actives have a fitted effect of over 45% in size
Summary of the method: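 HCT-116 p53RE-bla, 4,000 cells/well, 5 h pre-incubation; cpd + rat liver microsomes 0.5 mg/mL + NADPH 0.5 mg/mL (final); 16 h, 37 C; CellTiter-Glo, 30 min RT; luminescence.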

[9] = p53 small molecule agonists, cell-based qHTS assay: qHTS cell viability counter screen (AID 1963581); note: nearly all actives have a fitted effect of over 45% in size
Summary of the method: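 p53RE-bla HCT-116 cells were exposed to compounds for 16 h at 37 C; after the beta-lactamase FRET read in the same wells, CellTiter-Glo was added and luminescence (intracellular ATP) read after 30 min at room temperature.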

[10] = p53 small molecule agonists, cell-based qHTS assay (AID 1963582; active = well fitted activation curve with a large enough effect in the signal ratio in the repeat runs, not every such curve was filed as active; the % refers to the signal ratio)
Summary of the method: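 p53RE-bla beta-lactamase reporter cells rested 5 h at 37 C/5% CO2, then received compounds in DMSO by pin transfer and were incubated 16 h at 37 C. LiveBLAzer B/G FRET substrate was loaded for 2 h at room temperature before fluorescence reading.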

[11] = target: 5-hydroxytryptamine receptor 2A (Homo sapiens) (UniProt P28223); test: 5-hydroxytryptamine receptor 2A (HTR2A) small molecule antagonists, cell-based qHTS assay (AID 1963586); note: nearly all actives have a fitted effect of over 45% in size
Summary of the method: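 Antagonist-mode intracellular calcium assay: DOI (4 nM) added after 5 min compound pre-incubation at room temperature to dye-loaded HTR2A-CHO cells. Fluorescence followed for 3 min, sampled every second.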

[12] = target: 5-hydroxytryptamine receptor 2A (Homo sapiens) (UniProt P28223); test: 5-hydroxytryptamine receptor 2A (HTR2A) small molecule agonists, cell-based qHTS assay (AID 1963587); note: nearly all actives have a fitted effect of over 30% in size; note: potency is the fitted concentration of half-maximal effect
Summary of the method: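 Kinetic calcium-flux fluorescence (2 min, 1 sec intervals) after compound addition in agonist mode. HTR2A-CHO cells were cultured 18 h, then dye-loaded 1 h at 37 C.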

[13] = target: Muscarinic acetylcholine receptor M1 (Homo sapiens) (UniProt P11229); test: Cholinergic receptor muscarinic 1 (CHRM1) small molecule antagonists, cell-based qHTS assay (AID 1963588); note: nearly all actives have a fitted effect of over 40% in size
Summary of the method: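 CHRM1-CHO calcium-flux assay, antagonist mode. Cells were seeded 18 h, dye-loaded 1 h at 37 C and given compound for 5 min at RT, then acetylcholine was added at 50nM. FDSS fluorescence was read 3 min; 15 concentrations, three runs.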

[14] = cAMP Responsive Elements (CRE) small molecule agonists, cell-based qHTS assay (AID 1963590)
Summary of the method: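 CRE-bla HEK 293T cells in DMEM with 10% dialyzed FBS, NEAA, pyruvate and 25 mM HEPES were plated 18 h at 37 C/5% CO2, then exposed to compounds in DMSO for 3 h before LiveBLAzer B/G FRET substrate addition.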

[15] = cAMP Responsive Elements (CRE) small molecule antagonists, cell-based qHTS assay (AID 1963591; active = well fitted inhibition curve with a large enough effect in the signal ratio in the repeat runs, not every such curve was filed as active; the % refers to the signal ratio)
Summary of the method: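 CRE-bla HEK293T cells were plated 18 h at 37 °C/5% CO2, pinned with compound in DMSO, then stimulated with NKH477 at 0.25 uM final for 3 h. LiveBLAzer B/G FRET substrate was added and plates incubated 2 h at room temperature.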

[16] = target: Beta-2 adrenergic receptor (Homo sapiens) (UniProt P07550); test: Adrenergic beta2 receptor (ADRB2) small molecule antagonists, cell-based qHTS assay (AID 1963592); note: series mostly up to about 92 µM; nearly all actives have a fitted effect of over 50% in size
Summary of the method: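 Cells (CHO, stable ADRB2 overexpression) incubated 18-20hr at 37C; compounds added from DMSO; agonist mix (1nM isoproterenol, 100uM IBMX, 25uM Ro-20-1724) added; 0.5hr RT; d2-cAMP and anti-cAMP-cryptate added; 1hr RT; 665/615 nm read.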

[17] = target: D(2) dopamine receptor (Homo sapiens) (UniProt P14416); test: Dopamine D2 receptor (DRD2) small molecule agonists, cell-based qHTS assay (AID 1963594); note: nearly all actives have a fitted effect of over 35% in size
Summary of the method: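 cAMP accumulation in DRD2-HEK293 cells measured by HTRF after 1 h detection; compounds added 10 min before NKH477 (200nM […]) forskolin-analogue stimulation, 30 min at room temperature, with Ro20-1724 present at 0.1 mM final.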

[18] = target: Muscarinic acetylcholine receptor M1 (Homo sapiens) (UniProt P11229); test: Cholinergic receptor muscarinic 1 (CHRM1) small molecule agonists, cell-based qHTS assay (AID 1963589); note: nearly all actives have a fitted effect of over 35% in size
Summary of the method: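 CHO cells stably expressing human CHRM1, seeded 18 h at 37 C/5% CO2, dye-loaded 1 h at 37 C, then given compound in agonist mode; intracellular calcium fluorescence read kinetically at 1 s intervals. Fifteen concentrations, three independent runs.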

[19] = target: D(2) dopamine receptor (Homo sapiens) (UniProt P14416); test: Dopamine D2 receptor (DRD2) small molecule antagonists, cell-based qHTS assay (AID 1963595; active = well fitted inhibition curve with a large enough effect in the signal ratio in the repeat runs, with a control signal flat; the % refers to the signal ratio)
Summary of the method: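 HTRF cAMP read-out at 665 and 620 nm emission (340 nm excitation). Antagonist mode: compounds were tested against 12 nM quinpirole in DRD2-HEK293 cells, with 200 nM NKH477 raising cAMP and 0.1 mM Ro20-1724 blocking its breakdown.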

Sequence of 5-hydroxytryptamine receptor 2A (Homo sapiens) (P28223 whole entry, looked up): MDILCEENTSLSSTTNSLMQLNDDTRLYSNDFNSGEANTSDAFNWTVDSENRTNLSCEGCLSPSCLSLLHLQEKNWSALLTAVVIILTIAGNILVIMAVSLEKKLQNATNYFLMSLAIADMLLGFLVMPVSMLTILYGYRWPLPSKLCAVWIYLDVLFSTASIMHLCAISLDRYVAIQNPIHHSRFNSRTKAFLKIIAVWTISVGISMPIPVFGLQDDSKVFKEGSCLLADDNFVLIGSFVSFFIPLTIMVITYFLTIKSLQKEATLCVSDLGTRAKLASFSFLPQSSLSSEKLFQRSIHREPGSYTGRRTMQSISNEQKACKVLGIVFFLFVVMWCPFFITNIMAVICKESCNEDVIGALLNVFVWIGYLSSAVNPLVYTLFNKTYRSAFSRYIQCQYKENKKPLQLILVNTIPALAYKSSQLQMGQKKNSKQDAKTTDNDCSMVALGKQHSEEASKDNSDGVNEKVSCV
Sequence of D(2) dopamine receptor (Homo sapiens) (P14416 whole entry, looked up): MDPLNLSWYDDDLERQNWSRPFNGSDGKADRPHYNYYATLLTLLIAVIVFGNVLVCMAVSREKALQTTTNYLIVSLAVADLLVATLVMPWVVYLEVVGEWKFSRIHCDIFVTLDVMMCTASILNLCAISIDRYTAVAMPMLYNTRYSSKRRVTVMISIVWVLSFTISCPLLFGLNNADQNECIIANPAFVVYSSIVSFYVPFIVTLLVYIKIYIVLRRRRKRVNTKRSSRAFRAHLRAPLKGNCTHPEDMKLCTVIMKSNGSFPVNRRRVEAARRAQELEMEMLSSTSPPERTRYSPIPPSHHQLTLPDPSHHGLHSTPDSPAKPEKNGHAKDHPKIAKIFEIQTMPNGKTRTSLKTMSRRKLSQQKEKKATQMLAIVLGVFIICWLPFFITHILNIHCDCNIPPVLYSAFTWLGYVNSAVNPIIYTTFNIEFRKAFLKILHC
Sequence of Gonadotropin-releasing hormone receptor (Homo sapiens) (P30968 whole entry, looked up): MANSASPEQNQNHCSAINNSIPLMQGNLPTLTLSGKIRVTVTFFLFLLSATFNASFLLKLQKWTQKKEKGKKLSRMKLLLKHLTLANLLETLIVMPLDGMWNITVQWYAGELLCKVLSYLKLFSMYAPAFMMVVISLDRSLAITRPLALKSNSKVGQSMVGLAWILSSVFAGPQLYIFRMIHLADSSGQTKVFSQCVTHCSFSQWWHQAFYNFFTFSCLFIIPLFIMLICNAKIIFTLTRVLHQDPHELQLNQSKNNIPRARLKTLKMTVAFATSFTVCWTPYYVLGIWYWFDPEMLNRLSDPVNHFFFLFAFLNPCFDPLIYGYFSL
Sequence of Muscarinic acetylcholine receptor M1 (Homo sapiens) (P11229 whole entry, looked up): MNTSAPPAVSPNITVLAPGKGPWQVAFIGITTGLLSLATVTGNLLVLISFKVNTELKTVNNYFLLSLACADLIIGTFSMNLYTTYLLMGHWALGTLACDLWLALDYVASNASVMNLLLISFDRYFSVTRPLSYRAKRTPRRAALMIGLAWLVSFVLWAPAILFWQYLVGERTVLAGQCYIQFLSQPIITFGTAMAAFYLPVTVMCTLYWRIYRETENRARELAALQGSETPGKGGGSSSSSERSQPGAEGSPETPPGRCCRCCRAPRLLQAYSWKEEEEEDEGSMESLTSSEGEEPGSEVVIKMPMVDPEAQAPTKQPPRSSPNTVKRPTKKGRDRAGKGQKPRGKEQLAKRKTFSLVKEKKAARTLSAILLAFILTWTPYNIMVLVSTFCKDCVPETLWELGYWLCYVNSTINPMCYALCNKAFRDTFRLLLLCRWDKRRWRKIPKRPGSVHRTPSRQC
Sequence of KiSS-1 receptor (Homo sapiens) (Q969F8 whole entry, looked up): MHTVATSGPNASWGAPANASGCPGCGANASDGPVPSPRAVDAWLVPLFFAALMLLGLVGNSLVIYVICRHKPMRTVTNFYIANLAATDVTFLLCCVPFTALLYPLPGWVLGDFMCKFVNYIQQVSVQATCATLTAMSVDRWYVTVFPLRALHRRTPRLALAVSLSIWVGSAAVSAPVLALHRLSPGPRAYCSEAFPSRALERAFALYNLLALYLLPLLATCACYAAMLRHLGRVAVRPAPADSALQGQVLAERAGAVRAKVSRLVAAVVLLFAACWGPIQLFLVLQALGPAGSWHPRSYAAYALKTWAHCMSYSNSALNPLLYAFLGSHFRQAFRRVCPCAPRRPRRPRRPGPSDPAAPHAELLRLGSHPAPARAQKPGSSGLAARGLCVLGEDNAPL
Sequence of Beta-2 adrenergic receptor (Homo sapiens) (P07550 whole entry, looked up): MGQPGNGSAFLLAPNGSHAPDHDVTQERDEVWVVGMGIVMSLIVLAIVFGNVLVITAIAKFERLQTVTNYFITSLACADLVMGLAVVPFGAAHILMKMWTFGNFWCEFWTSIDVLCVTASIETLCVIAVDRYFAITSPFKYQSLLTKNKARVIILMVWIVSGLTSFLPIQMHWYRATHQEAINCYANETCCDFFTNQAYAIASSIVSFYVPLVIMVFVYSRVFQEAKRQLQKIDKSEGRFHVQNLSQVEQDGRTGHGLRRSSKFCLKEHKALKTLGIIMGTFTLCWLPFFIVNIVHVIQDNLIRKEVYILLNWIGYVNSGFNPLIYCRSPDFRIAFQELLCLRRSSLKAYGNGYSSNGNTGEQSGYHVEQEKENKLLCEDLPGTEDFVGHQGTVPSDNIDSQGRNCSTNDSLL

## O=P(c1ccccc1)(c1ccccc1)c1ccccc1
[1]
  Potency: inactive
[2]
  Potency: inactive
[3]
  Potency: inactive
[4]
  Potency: inactive
[5]
  Potency: inactive
[6]
  Potency: inactive
[7]
  Potency: inactive
[8]
  Potency: inactive
[9]
  Potency: inactive
[10]
  Potency: inactive
[11]
  Potency: inactive
[12]
  Potency: inactive
[13]
  Potency: inactive
[14]
  Potency: inactive
[15]
  Potency: inactive
[16]
  Potency: inactive
[17]
  Potency: inactive

## O=C(O)c1ccccc1Nc1cc(Cl)ccc1C(=O)O
[1]
  activity change, negative = cytotoxicity: 0.544% [at 19 µM]
[2]
  activity change: -1.18% [at 11.8 µM, stronger effect = higher value]
[3]
  activation: 0.0094% [at 15.8 µM]
[4]
  activation: -0.251% [at 11.8 µM]
[5]
  activation: -15.2% [at 13.5 µM]
[6]
  activation: -10.2% [at 13.6 µM]
[7]
  activity change, negative = cytotoxicity: -16.4% [at 13.5 µM]
[8]
  activity change, negative = cytotoxicity: -20.9% [at 13.5 µM]
[9]
  activity change, negative = cytotoxicity: -5.7% [at 13.5 µM]
[10]
  activation: 1.24% [at 13.5 µM]
[11]
  activity, negative = inhibition: 13.3% [at 12.7 µM]
[12]
  activation: -3.1% [at 15.9 µM]
[13]
  activity, negative = inhibition: 22.2% [at 12.6 µM]
[18]
  activation: 0.0185% [at 15.8 µM]
[14]
  activation: -0.0043% [at 19 µM]
[19]
  activity change, negative = inhibition: -1.66% [at 18.9 µM]

## CCCCC(CC)COCCCN (configuration not stated)
[1]
  Potency: inactive
[2]
  Potency: inactive
[3]
  Potency: inactive
[4]
  Potency: inactive
[5]
  Potency: inactive
[6]
  Potency: inactive
[7]
  Potency: inactive
[8]
  Potency: inactive
[9]
  Potency: inactive
[10]
  Potency: inactive
[11]
  Potency: inactive
[12]
  Potency: 17.2 µM (active)
[13]
  Potency: inactive
[15]
  Potency: inactive
[17]
  Potency: inactive
[19]
  Potency: inactive

## CN1CCN(C)CC1
[1]
  Potency: inactive
[2]
  Potency: inactive
[3]
  Potency: inactive
[4]
  Potency: inactive
[5]
  Potency: inactive
[6]
  Potency: inactive
[7]
  Potency: inactive
[8]
  Potency: inactive
[9]
  Potency: inactive
[10]
  Potency: inactive
[12]
  Potency: inactive
[13]
  Potency: inactive
[18]
  Potency: inactive
[14]
  Potency: inactive
[15]
  Potency: inactive
[16]
  Potency: inactive
[17]
  Potency: inactive
[19]
  Potency: inactive
